In PubChem BioAssay (NCATS):
Results filed as inconclusive are left out. Entries that show only a call come without a potency. Active and inactive are the calls of the source. Calls come from the whole dose curve; as a rule, active = well fitted inhibition curve with a large enough effect; inconclusive = small, poorly fitted or top-dose-only effect; inactive = flat fitted curve, though single readings scatter.

system: CP203; test: qHTS profiling for inhibitors of Plasmodium falciparum proliferation (AID 504749); note: nearly all actives have a fitted effect of over 60% in size; conditions: P. falciparum in erythrocytes, SYBR Green DNA, 72 h; series mostly up to 28.7 µM
In short: (§1)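 Parasite proliferation within erythrocytes, 72 h exposure. Endpoint: SYBR Green I fluorescence after overnight lysis at room temperature. Controls: 0.29 uM artemisinin, DMSO.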
Potency is the fitted concentration of half-maximal effect.

Compound	Potency
COP(=S)(OC)SCN1C(=O)c2ccccc2C1=O	inactive
O=P1(N(CCCl)CCCl)NCCCO1 (stereo not drawn)	inactive
O=C1Nc2ccc(Cl)cc2C(c2ccccc2)=NC1O (stereo not drawn)	inactive
CCCCCCCCCC(=O)O[C@H]1CC[C@H]2[C@@H]3CCC4=CC(=O)CC[C@@H]4[C@H]3CC[C@]12C	inactive
CN1C(=O)CCS(=O)(=O)C1c1ccc(Cl)cc1 (stereo not drawn)	inactive
NC(=O)CS(=O)C(c1ccccc1)c1ccccc1 (stereo not drawn)	inactive
O=c1oc2ccccc2c(O)c1Cc1c(O)c2ccccc2oc1=O	inactive
COc1c2c(cc3c1OCO3)CCN(C)C2	inactive
CC(C)=CC1C(C(=O)OCN2C(=O)C3=C(CCCC3)C2=O)C1(C)C (stereo not drawn)	inactive

system: CP211; test: as above; conditions: P. falciparum in erythrocytes, SYBR Green DNA, 72 h; series mostly up to 28.7 µM
In short: as §1

Compound	Potency
C[C@](O)(CS(=O)(=O)c1ccc(F)cc1)C(=O)Nc1ccc(C#N)c(C(F)(F)F)c1	inactive
COP(=S)(OC)SCN1C(=O)c2ccccc2C1=O	inactive
C[C@]12CC[C@@H]3c4ccc(OC(=O)N(CCCl)CCCl)cc4CC[C@H]3[C@@H]1CC[C@@H]2O	inactive
O=P1(N(CCCl)CCCl)NCCCO1 (stereo not drawn)	inactive
Cc1nnc2n1-c1ccc(Cl)cc1C(c1ccccc1)=NC2	inactive
O=C1Nc2ccc(Cl)cc2C(c2ccccc2)=NC1O (stereo not drawn)	inactive
CCOC(=O)CC(SP(=S)(OC)OC)C(=O)OCC (stereo not drawn)	inactive
CCCCCCCCCC(=O)O[C@H]1CC[C@H]2[C@@H]3CCC4=CC(=O)CC[C@@H]4[C@H]3CC[C@]12C	inactive
Nc1ccccc1C(=O)O	inactive
Oc1ccc(Cl)cc1	inactive
Cc1ncsc1CCCl	inactive
CN1C(=O)CCS(=O)(=O)C1c1ccc(Cl)cc1 (stereo not drawn)	inactive
NCCc1ccc(O)cc1	inactive
C[C@]12CCC(=O)C=C1CC[C@@H]1[C@@H]2CC[C@]2(C)C(=O)CC[C@@H]12	inactive
Clc1ccc2c(c1)C(c1ccccc1)=NCc1nncn1-2	inactive
O=C1CN=C(c2ccccc2)c2cc([N+](=O)[O-])ccc2N1	inactive
NC(=O)CS(=O)C(c1ccccc1)c1ccccc1 (stereo not drawn)	inactive
CCC1(c2ccccc2)C(=O)N(COC)C(=O)N(COC)C1=O	inactive
Nc1ccc([As](=O)(O)O)cc1	inactive
O=c1oc2ccccc2c(O)c1Cc1c(O)c2ccccc2oc1=O	inactive
O=C(O)CCCc1ccc(N(CCCl)CCCl)cc1	inactive
CN1C(=O)NC(=O)C(C)(C2=CCCCC2)C1=O (stereo not drawn)	inactive
CN1C[C@H](C(=O)N[C@]2(C)O[C@@]3(O)[C@@H]4CCCN4C(=O)[C@H](Cc4ccccc4)N3C2=O)C=C2c3cccc4[nH]cc(c34)C[C@H]21	15.1 µM (active)
CCCCCCC(=O)CCCCCC/C=C/C[C@@H](O)[C@H](O)[C@@](N)(CO)C(=O)O	inactive
CC(C)=CC1C(C(=O)OCN2C(=O)C3=C(CCCC3)C2=O)C1(C)C (stereo not drawn)	inactive
CN1C(=O)COc2c(C(=O)NC3CN4CCC3CC4)cc(Cl)cc21 (stereo not drawn)	inactive
COP(=S)(OC)Oc1ccc(SC)c(C)c1	inactive
Nc1nc(N)nc(NC2CC2)n1	inactive
O=C(Nc1ccc(Br)cc1)c1cc(Br)cc(Br)c1O	inactive
